Screening data deposited in PubChem BioAssay by Broad Institute.
PDI inh – inhibitors of human protein disulfide isomerase; P07237; PDI insulin aggregation turbidity, A650, 90 min; inhibition, % at 10 µM; 350,000 compounds, 0.052% hits; AID 588391;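 active = mean inhibition across replicates of 30% or more, whatever share of single replicates reach that level; inconclusive = mean inhibition below 30% while every single replicate reaches 30%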
ERp5 block – inhibitors of human ERp5; 350,000 compounds, 0.05% hits; Q15084; ERp5 insulin aggregation, absorbance 650 nm, 90 min; inhibition, % at 9.99 µM;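 active = mean replicate inhibition above about 25%, with every replicate also reaching it, limit read from the data, passing the limit was not always enough; inconclusive = only one of those two criteria met; inactive = neither criterion met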
DENV2 CPE rescue – DENV2-induced cell death inhibition; DENV2-infected cells, cytopathic effect rescue, plate reader; CPE inhibition, % at 9.99 µM; 350,000 compounds, 1.7% hits; in the data active = CPE inhibition above about 20%, passing the limit was not always enough; inconclusive = no clear call, values can overlap the other calls; tested in BHK-21 cells;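 note: 0% = median of neutral control wells and 100% = median of positive control wells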
SIRT5 inh – sirtuin-5 (human) deacylase inhibition | AID 652115 | Purified SirT5, succinyl-peptide AMC, trypsin-coupled fluorescence | 330,000 compounds, 1.1% hits | inhibition, % at 15 µM | Q9NXA8; in the data active = inhibition above about 15%; inconclusive = no clear call, values can overlap the other calls
Target sequence (Q9NXA8 whole entry, looked up): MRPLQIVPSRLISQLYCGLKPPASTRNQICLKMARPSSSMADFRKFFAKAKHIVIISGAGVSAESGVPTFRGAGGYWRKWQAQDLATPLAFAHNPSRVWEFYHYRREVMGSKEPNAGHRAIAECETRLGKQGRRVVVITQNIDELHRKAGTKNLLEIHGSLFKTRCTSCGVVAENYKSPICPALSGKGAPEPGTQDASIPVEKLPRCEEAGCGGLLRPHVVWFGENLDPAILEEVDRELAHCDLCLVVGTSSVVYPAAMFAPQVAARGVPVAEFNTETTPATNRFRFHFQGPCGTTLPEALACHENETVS
Rtt109 HAT inh – inhibitors of Candida albicans Rtt109/Vps75 histone acetyltransferase. Q5AAJ8. purified Rtt109/Vps75, ThioGlo CoA-SH fluorescence, 4 h. inhibition, % at 34.9 µM. 330,000 compounds, 0.16% hits;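 active = inhibition of at least 50% in every replicate; inconclusive = best replicate reaches 50% inhibition but some replicates fall short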
Target sequence (Q5AAJ8 whole entry, looked up): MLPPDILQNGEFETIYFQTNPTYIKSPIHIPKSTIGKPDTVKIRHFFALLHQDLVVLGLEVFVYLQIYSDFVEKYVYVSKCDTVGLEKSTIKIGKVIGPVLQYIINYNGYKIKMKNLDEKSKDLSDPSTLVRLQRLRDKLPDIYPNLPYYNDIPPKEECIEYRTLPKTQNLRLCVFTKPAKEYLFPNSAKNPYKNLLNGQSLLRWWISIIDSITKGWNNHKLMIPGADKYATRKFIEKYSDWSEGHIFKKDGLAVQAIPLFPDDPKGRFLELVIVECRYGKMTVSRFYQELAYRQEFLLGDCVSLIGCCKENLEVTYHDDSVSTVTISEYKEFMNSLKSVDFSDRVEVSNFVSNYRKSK
Numbers without * were called inactive; ? = inconclusive; nt = no result shown. Rows were chosen to be rich in hits. Some 2.3% of all compounds tested hit in one or more screens of this group.

SMILES	PDI inh	ERp5 block	DENV2 CPE rescue	SIRT5 inh	Rtt109 HAT inh
COc1ccc(NC(=O)COc2cccc3c2CCNC3=O)cc1	-5.7	-6.8	-3.6	-0.1	-0.4
C[C@H](CO)N1C[C@H](C)[C@H](CN(C)C(=O)Nc2ccccc2)Oc2c(NC(=O)Nc3ccccc3)cccc2C1=O	nt	-4.0	-1.2	-1.6	nt
Cc1cccc(N2CCN(C(=O)COc3ccc4c(C)cc(=O)oc4c3C)CC2)c1C	-1.2	2.0	1.2	19.2*	5.6
C[C@@H]1CN([C@H](C)CO)C(=O)c2cc(NC(=O)Nc3ccc4c(c3)OCO4)ccc2O[C@@H]1CN(C)Cc1ccc(-c2ccccc2)cc1	nt	0.7	-0.9	3.5	nt
Cc1ccc(Cn2c(=O)c3ccccc3n3c(CCC(=O)O)nnc23)cc1	nt	5.0	-2.0	nt	-5.0
C[C@H]1CN([C@@H](C)CO)C(=O)Cc2cc(NC(=O)Nc3ccc(C(F)(F)F)cc3)ccc2O[C@@H]1CN(C)S(=O)(=O)c1cccs1	nt	-2.9	-17.3	6.5	nt
COc1ccc2c3c([nH]c2c1)[C@@H](CO)N(C(=O)C1CC1)CC31CCN(C)CC1	nt	-2.1	-7.2	1.5	nt
CCCCCCCCCCCCCCCC[N+](C)(C)CCN(Cc1ccc(OC)cc1)c1ncccn1	29.6	nt	nt	nt	87.7*
OCc1cn(-c2ccccc2)nc1-c1ccc(Br)cc1	1.3	3.1	48.5*	-1.1	42.7
O=C(c1cnccn1)N1CC[C@H]2[C@H](CO)Nc3ccc(C#Cc4cccnc4)cc3[C@H]21	nt	-2.1	-4.1	5.5	nt
C[C@H]1CN([C@@H](C)CO)C(=O)c2cc(NC(=O)c3ccncc3)ccc2O[C@H]1CN(C)C(=O)Nc1cccc2ccccc12	nt	-2.9	9.9	7.9	nt
CC(C)(C)OC(=O)C[C@@H]1C/C=C\C[C@@H](CC(=O)N[C@@H](CO)Cc2ccccc2)C(=O)NC[C@@H](c2ccccc2)OC1=O	7.4	1.3	11.2	nt	5.5
C[C@H](CO)N1C[C@H](C)[C@H](CN(C)Cc2ccccn2)Oc2cc(C#C[C@@H](C)O)ccc2S1(=O)=O	nt	0.5	0.3	2.7	nt
C[C@H](CO)N1C[C@H](C)[C@@H](CN(C)Cc2ccc(-c3ccccc3)cc2)Oc2ccc(NS(=O)(=O)c3cccs3)cc2CC1=O	nt	0.3	-17.2	18.2*	nt
COc1ccc(NC(=O)N(C)C[C@H]2Oc3ccc(NS(=O)(=O)c4ccccc4)cc3C(=O)N([C@H](C)CO)C[C@@H]2C)cc1	3.8	-2.6	29.1*	-2.3	8.9
Cc1ccc(N(CN2C(=O)c3ccccc3C2=O)C(=O)c2ccc([N+](=O)[O-])cc2[N+](=O)[O-])cc1	5.6	-4.7	nt	112.0*	nt
COc1ccccc1NC(=O)N1[C@H](CO)[C@H](c2ccccc2)[C@@H]1C#N	nt	2.6	-4.1	3.4	nt
C/C=C(\C)CN1CCC(n2nccc2NC(=O)CCc2ccccc2)CC1	-5.8	1.5	100.7*	-2.2	18.6
COc1ccc(S(=O)(=O)N[C@@H]2C=C[C@@H](CC(=O)NCCc3ccccc3)O[C@@H]2CO)cc1	nt	1.9	39.0*	-0.6	nt
COc1cc(C2C(C(C)=O)=C(O)C(=O)N2CCc2c[nH]c3ccccc23)ccc1O (stereo not given)	41.5*	nt	nt	nt	0.1
O=C(C[C@H]1CC[C@@H](NC(=O)c2ccc(F)cc2)[C@@H](CO)O1)NCCc1ccncc1	nt	5.7	-0.3	-2.1	nt
COc1ccc(S(=O)(=O)N(C)C[C@@H]2OCc3cnnn3CCCC(=O)N([C@H](C)CO)C[C@H]2C)cc1	-4.5	10.7	5.2	0.3	nt
N#Cc1ccc(C(=O)NC(=S)N2CCN(C=O)CC2)cc1	5.5	1.8	-6.6	20.0*	2.3
CC(=O)c1ccc(N2CCN(CC(O)COC(c3ccccc3)c3ccccc3)CC2)cc1 (stereo not given)	22.6	6.6	-1.3	-10.6	54.7*
CN(C)S(=O)(=O)n1cc(/C=C(\NC(=O)c2ccccc2)C(=O)N2CCCCC2)c2ccccc21	-2.8	4.1	-3.9	3.7	nt
SMILES	PDI inh	ERp5 block	DENV2 CPE rescue	SIRT5 inh	Rtt109 HAT inh
C[C@@H]1CCCCO[C@H](CN(C)S(=O)(=O)c2ccc(F)cc2)[C@@H](C)CN([C@@H](C)CO)C(=O)c2cc(NC(=O)Nc3ccc(C(F)(F)F)cc3)ccc2O1	nt	1.9	9.5	9.0	nt
C[C@@H]1CCCCO[C@H](CN(C)C)[C@H](C)CN([C@@H](C)CO)C(=O)c2cc(NC(=O)Nc3ccccc3)ccc2O1	nt	5.4	3.6	1.9	nt
COc1ccc(O[C@H]2C=C[C@@H](c3ccccc3)O[C@@H]2CO/N=C(\C)CCN2CCCCc3nc(C)c(C)cc32)cc1	nt	7.1	36.2*	-2.6	nt
CC[C@]12c3[nH]c4ccccc4c3CCN1C(=O)C(CC(=O)NCCC1=CCCCC1)C[C@@H]2C(=O)N1CCN(C(=O)C2CC2)CC1 (stereo not given in full)	-6.2	1.0	54.5*	3.5	2.8
COc1ccc(CNC(=O)C[C@@H]2C=C[C@@H](NC(=O)c3ccc4c(c3)OCO4)[C@H](CO)O2)cc1	nt	-2.6	43.5*	-1.1	nt
Cc1ccc(S(=O)(=O)N(C)C[C@H]2OCCCC[C@H](C)Oc3ccc(NC(=O)Nc4ccc(C(F)(F)F)cc4)cc3C(=O)N([C@@H](C)CO)C[C@@H]2C)cc1	nt	-3.2	0.4	2.6	nt
COc1ccc(CCNC(=O)[C@@]2(Cc3ccccc3I)c3ccccc3C(=O)N(Cc3ccccc3OC)[C@H]2c2ccc(CO)cc2)cc1	nt	1.4	-3.9	6.2	nt
CC(C)(C)OC(=O)NCCCC[C@H](NC(=O)c1nc[nH]c1C(=O)NCC(=O)OCc1ccccc1)C(=O)OC(C)(C)C	0.1	7.6	-9.8	24.1*	21.4
O=C([C@@H]1[C@@H](CO)[C@@H]2Cn3c(cccc3=O)[C@@H]2N1CC1CCCCC1)N1CCOCC1	nt	6.9	1.5	-0.5	nt
O=C(NN1C(=O)/C(=C/C=C/c2ccccc2)SC1=S)c1ccncc1	6.0	?	2.8	21.6*	-0.6
Cc1onc(-c2ccc3c(c2)OCO3)c1-c1ccc2[nH]ccc2c1	-11.3	4.7	-1.1	-2.5	1.5
O=C(C[C@@H]1CC[C@@H](NC(=O)c2ccc(F)cc2)[C@@H](CO)O1)NCCc1ccncc1	nt	-1.9	23.3*	7.5	nt
Cc1noc(C)c1S(=O)(=O)Nc1ccc2c(c1)C(=O)N([C@H](C)CO)C[C@H](C)[C@H](CN(C)CC1CC1)OCCCC[C@H](C)O2	nt	nt	-1.9	nt	nt
CCC(=O)Nc1ccc2c(c1)C(=O)N(C)C[C@@H](OC)[C@H](C)CN(Cc1ccccc1)[C@@H](C)CO2	nt	-3.1	37.4*	-1.8	nt
C[C@@H]1CN([C@@H](C)CO)C(=O)c2cc(Br)cnc2O[C@@H]1CN(C)Cc1ccc(C(=O)O)cc1	nt	15.2	19.0	-4.0	nt
COc1ccccc1NC1=C(Cl)C(=O)N(C2CCCCC2)C1=O	-7.3	nt	nt	nt	51.9*
CN(C)S(=O)(=O)N1CCC(Oc2ccc(C(=O)N3CCCCCCC3)cc2)CC1	-2.1	2.9	45.5*	-0.5	7.9
